# Results as given in the supplement of paper PMC9023506.
# Structures can show the parent of a compound that is named as a salt.
# Columns and labels:
# Conditions in all cases: 10 µM; exposure time: 3 h pre-incubation + 3 h imaging
# [1] = tested on: Danio rerio larvae (5 dpf); test: activity during first hour (no stimuli), difference vs DMSO (percentage points (treated minus DMSO)); higher = more of the behaviour than the DMSO vehicle control
# Summary of the method: (§1)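 Five-days-post-fertilisation wild-type zebrafish larvae were held in 96-well ProxiPlates and exposed to each library drug at a final 10 µM, diluted 1000× from DMSO stocks into egg water, with 48 larvae per drug. Exposure lasted 3 h before and 3 h during imaging at 28.5 °C, with images taken every 6 s across a 3-h program of rest, moving coloured lines and acoustic pulses. An ImageJ macro scored movement and upper-half location, and each behaviour score is the treated-group mean minus the vehicle-group mean, expressed in percentage points.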
# [2] = tested on: Danio rerio larvae (5 dpf); test: optomotor response to blue moving lines, difference vs DMSO (percentage points (treated minus DMSO)); higher = more of the behaviour than the DMSO vehicle control
# Summary of the method: as §1
# [3] = tested on: Danio rerio larvae (5 dpf); test: excitability to 1-s acoustic pulses, difference vs DMSO (percentage points (treated minus DMSO)); higher = more of the behaviour than the DMSO vehicle control
# Summary of the method: as §1
# [4] = tested on: Danio rerio larvae (5 dpf); test: optomotor response to fast red moving lines, difference vs DMSO (percentage points (treated minus DMSO)); higher = more of the behaviour than the DMSO vehicle control
# Summary of the method: as §1
# [5] = tested on: Danio rerio larvae (5 dpf); test: habituation to 1-s acoustic pulses, difference vs DMSO (percentage points (treated minus DMSO)); higher = more of the behaviour than the DMSO vehicle control
# Summary of the method: as §1
# [6] = tested on: Danio rerio larvae (5 dpf); test: optomotor response to red moving lines, difference vs DMSO (percentage points (treated minus DMSO)); higher = more of the behaviour than the DMSO vehicle control
# Summary of the method: as §1
# [7] = tested on: Danio rerio larvae (5 dpf); test: activity during period 15 (no stimuli), difference vs DMSO (percentage points (treated minus DMSO)); higher = more of the behaviour than the DMSO vehicle control
# Summary of the method: as §1
# [8] = tested on: Danio rerio larvae (5 dpf); test: optomotor response to green moving lines, difference vs DMSO (percentage points (treated minus DMSO)); higher = more of the behaviour than the DMSO vehicle control
# Summary of the method: as §1
# [9] = tested on: Danio rerio larvae (5 dpf); test: startle response to 20-s acoustic pulses, difference vs DMSO (percentage points (treated minus DMSO)); higher = more of the behaviour than the DMSO vehicle control
# Summary of the method: as §1
structure (smiles),measurement,setting,value
CCOC(=O)[C@H](CCc1ccccc1)N[C@@H](C)C(=O)N1[C@H](C(=O)O)C[C@@H]2CCC[C@@H]21 [Ramipril],activity during first hour,[1],2.6
same,optomotor response to blue moving lines,[2],4.54
Cc1ccc(O)c([C@H](CCN(C(C)C)C(C)C)c2ccccc2)c1 [Tolterodine L-tartrate],excitability to 1-s acoustic pulses,[3],7.2
same,activity during first hour,[1],1.86
same,optomotor response to blue moving lines,[2],7.18
same,optomotor response,[4],2.15
CC#C[C@]1(O)CC[C@H]2[C@@H]3CCC4=CC(=O)CCC4=C3[C@@H](c3ccc(N(C)C)cc3)C[C@@]21C [Mifepristone],habituation to 1-s acoustic pulses,[5],-0.152
same,optomotor response to red moving lines,[6],3.5
same,activity during period 15,[7],-2.26
same,activity during first hour,[1],-3.58
C[C@]12CCC(=O)C=C1CC[C@@H]1[C@@H]2[C@@H](O)C[C@@]2(C)[C@H]1CC[C@]2(O)C(=O)CO [Hydrocortisone],activity during period 15,[7],-3.01
same,activity during first hour,[1],3.43
same,optomotor response to blue moving lines,[2],8.43
CC(=O)NC[C@H]1CN(c2ccc(N3CCOCC3)c(F)c2)C(=O)O1 [Linezolid],optomotor response to red moving lines,[6],4.59
same,activity during first hour,[1],3.81
O=C(O)c1cc(/N=N/c2ccc(S(=O)(=O)Nc3ccccn3)cc2)ccc1O [Sulfasalazine],activity during first hour,[1],13.5
same,optomotor response to blue moving lines,[2],-4.22
same,optomotor response,[4],-5.17
CN(CCOc1ccc(NS(C)(=O)=O)cc1)CCc1ccc(NS(C)(=O)=O)cc1 [Dofetilide],excitability to 1-s acoustic pulses,[3],4.42
same,optomotor response to red moving lines,[6],-14.2
same,activity during period 15,[7],-9.09
same,activity during first hour,[1],1.68
CN(C)CCc1c[nH]c2ccc(C[C@H]3COC(=O)N3)cc12 [Zolmitriptan],habituation to 1-s acoustic pulses,[5],-1.85
same,excitability to 1-s acoustic pulses,[3],3.25
same,optomotor response to red moving lines,[6],2.8
same,activity during period 15,[7],2.6
same,activity during first hour,[1],7.82
same,optomotor response to blue moving lines,[2],9.9
same,optomotor response to green moving lines,[8],6.88
COc1cc(Nc2c(C#N)cnc3cc(OCCCN4CCN(C)CC4)c(OC)cc23)c(Cl)cc1Cl [Bosutinib],optomotor response to red moving lines,[6],3.82
same,activity during period 15,[7],-11.7
same,optomotor response to blue moving lines,[2],-9.89
same,startle response to 20-s acoustic pulses,[9],-0.606
same,optomotor response,[4],1.89
Nc1nc(F)nc2c1ncn2[C@@H]1O[C@H](CO)[C@@H](O)[C@@H]1O [Fludarabine],habituation to 1-s acoustic pulses,[5],-1.56
same,activity during first hour,[1],3.66
CCOC(=O)C1=C(C)NC(C)=C(C(=O)OC)C1c1cccc(Cl)c1Cl (stereo not given) [Felodipine],habituation to 1-s acoustic pulses,[5],-11.1
same,activity during first hour,[1],-12.9
CCOc1nc2cccc(C(=O)O)c2n1Cc1ccc(-c2ccccc2-c2nnn[nH]2)cc1 [Candesartan],habituation to 1-s acoustic pulses,[5],4.86
same,activity during first hour,[1],4.62
same,optomotor response,[4],1.2
CC(C)(C#N)c1cc(Cn2cncn2)cc(C(C)(C)C#N)c1 [Anastrozole],activity during period 15,[7],2.84
same,activity during first hour,[1],3.37
CC1CNc2c(cccc2S(=O)(=O)N[C@@H](CCCNC(=N)N)C(=O)N2CC[C@@H](C)C[C@@H]2C(=O)O)C1 (stereo not given in full) [Argatroban],habituation to 1-s acoustic pulses,[5],-0.436
same,activity during period 15,[7],-2.33
same,activity during first hour,[1],4.69
same,optomotor response,[4],-3.36
CCCCCCCCc1ccc(CCC(N)(CO)CO)cc1,habituation to 1-s acoustic pulses,[5],3.87
same,excitability to 1-s acoustic pulses,[3],14.4
same,activity during period 15,[7],-23.3
same,activity during first hour,[1],-17.7
same,startle response to 20-s acoustic pulses,[9],-1.81
same,optomotor response,[4],10.4
CNCc1ccc(-c2[nH]c3cc(F)cc4c3c2CCNC4=O)cc1 [Rucaparib camsylate],excitability to 1-s acoustic pulses,[3],12.5
same,activity during first hour,[1],-13.6
same,optomotor response,[4],3.57
CC(C)(C(=O)O)c1ccc(C(O)CCCN2CCC(C(O)(c3ccccc3)c3ccccc3)CC2)cc1 (stereo not given) [Fexofenadine hydrochloride],activity during period 15,[7],1.68
same,activity during first hour,[1],5.4
same,startle response to 20-s acoustic pulses,[9],4
same,optomotor response,[4],-0.251
O=C(O[C@@H]1C[C@@H]2C[C@H]3C[C@H](C1)N2CC3=O)c1c[nH]c2ccccc12 [Dolasetron mesylate],optomotor response to red moving lines,[6],-6.24
CC(c1cc2ccccc2s1)N(O)C(N)=O (stereo not given) [Zileuton],optomotor response to red moving lines,[6],-7.52
CC(C)(C(=O)c1cccnc1)c1cccnc1 [Metyrapone],habituation to 1-s acoustic pulses,[5],-0.218
same,activity during first hour,[1],-5.92
same,startle response to 20-s acoustic pulses,[9],3.51
CC1=Nc2ccc(Cl)cc2S(=O)(=O)N1 [Diazoxide],optomotor response to red moving lines,[6],0.599
Clc1ccc(COC(Cn2ccnc2)c2ccc(Cl)cc2Cl)c(Cl)c1 (stereo not given) [Miconazole nitrate],excitability to 1-s acoustic pulses,[3],-0.632
same,activity during first hour,[1],-18.4
same,startle response to 20-s acoustic pulses,[9],4.56
Cc1cn([C@H]2C=C[C@@H](CO)O2)c(=O)[nH]c1=O [Stavudine],habituation to 1-s acoustic pulses,[5],-0.918
same,activity during first hour,[1],-4.71
CN[C@H]1CC[C@@H](c2ccc(Cl)c(Cl)c2)c2ccccc21 [Sertraline hydrochloride],habituation to 1-s acoustic pulses,[5],-2.9
same,activity during period 15,[7],-26
same,activity during first hour,[1],-24.2
CCc1ccc(CCOc2ccc(CC3SC(=O)NC3=O)cc2)nc1 (stereo not given) [Pioglitazone hydrochloride],activity during first hour,[1],-5.36
same,optomotor response to green moving lines,[8],-7.6
same,startle response to 20-s acoustic pulses,[9],-3.21
CCCC1O[C@@H]2C[C@H]3[C@@H]4CCC5=CC(=O)C=C[C@]5(C)[C@H]4[C@@H](O)C[C@]3(C)[C@]2(C(=O)CO)O1 (stereo not given in full) [Budesonide],excitability to 1-s acoustic pulses,[3],-1.66
same,activity during first hour,[1],4.76
CC(=O)O[C@]1(C(C)=O)CC[C@H]2[C@@H]3C=C(C)C4=CC(=O)CC[C@]4(C)[C@H]3CC[C@@]21C [Megestrol Acetate],habituation to 1-s acoustic pulses,[5],-2.13
same,excitability to 1-s acoustic pulses,[3],14.4
same,activity during first hour,[1],-14.3
same,optomotor response to green moving lines,[8],-2.03
C[C@@H]1C[C@H]2[C@@H]3CCC4=CC(=O)C=C[C@]4(C)[C@@]3(F)[C@@H](O)C[C@]2(C)[C@@]1(O)C(=O)CO [Dexamethasone],habituation to 1-s acoustic pulses,[5],2.44
same,activity during first hour,[1],15
